IL-1B inflam inh: qHTS for Inhibitors of Inflammasome Signaling: IL-1-beta AlphaLISA Primary Screen; THP-1 LPS/ATP IL-1B secretion, AlphaLISA, 16 h; active compounds read low; activity change, % at 57.5 µM; 360,000 compounds, 4.7% hits; AID 743279, 2014; in the data active = activity change below about -50%; inconclusive = mostly about -30% to -49%; also: % is scaled to controls: 0 for no effect and ±100 for the full control effect
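Secreted IL-1B measured by AlphaLISA bead assay after 16 h compound exposure of THP-1 cells; compounds (final up to 57.5 uM) added 1 h before LPS (250 ng/mL) and ATP (1.25 mM) stimulation; lower signal means less secretion.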
KB-3-1 cytotox: qHTS assay for MDR1-selective chemotherapeutics: Primary screen using the parental adenocarcinoma cell KB-3-1 | Potency, µM (doses to about 46.1 µM), most hits filed as cytotoxic | KB-3-1 viability, CellTiter-Glo ATP luminescence, 72 h | 400,000 compounds, 1.4% hits | AID 1347075, 2019; also: potency is read from the fitted curve at half-maximal effect; % is scaled to controls: 0 for no effect and ±100 for the full control effect; nearly all actives have a fitted effect of over 60% in size
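Cells are dispensed, compounds pinned in, plates held at 37 °C for 72 h, then CellTiter-Glo is added and luminescence read after 10 minutes. Cell line: parental KB-3-1 in phenol-red-free DMEM, 10% FBS.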
MCF10A rerep: A quantitative high throughput screen for small molecules that induce DNA re-replication in MCF 10a normal breast cells | Potency, µM (doses to about 46.1 µM), without a hit: top-dose activity, positive = re-replication, usual class: activators | 350,000 compounds, 2.9% hits | MCF 10A DNA re-replication, Hoechst nuclear intensity, 48 h | AID 624296, 2012; also: potency is read from the fitted curve at half-maximal effect; % of control where 0% means no effect; nearly all actives have a fitted effect of over 50% in size
KB-V1 MDR tox: qHTS assay for MDR1-selective chemotherapeutics: Primary screen using the drug-selected MDR subline cells KB-V1; AID 1347076, 2019; 400,000 compounds, 3.4% hits; Potency, µM (top dose mostly 46.1 µM), most hits filed as cytotoxic; KB-V1 MDR cells viability, CellTiter-Glo, 72 h; also: potency is read from the fitted curve at half-maximal effect; % is scaled to controls: 0 for no effect and ±100 for the full control effect; nearly all actives have a fitted effect of over 60% in size
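KB-V1 MDR subline cells in DMEM (phenol-red free, 10% FBS) exposed to compounds in qHTS concentration series for 72 h at 37 degrees C. Viability read by CellTiter-Glo luminescence; concentration-effect curves fitted after normalization and correction.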
SW480 rerep: A quantitative high throughput screen for small molecules that induce DNA re-replication in SW480 colon adenocarcinoma cells. SW480 DNA re-replication, Hoechst DNA content imaging, 48 h. Potency, µM (titrated, usually from 46.1 µM), for inactives: top-dose re-replication activation, most hits filed as activators. 340,000 compounds, 1.8% hits; also: potency is read from the fitted curve at half-maximal effect; % of control where 0% means no effect; nearly all actives have a fitted effect of over 55% in size
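Cells (250 per well) received 23 nL compound or DMSO by pin tool and were kept 48 hr at 37 C, 5% CO2. Nuclei were then stained with Hoechst for 40 min and scanned for DNA content.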
* hit, by the source's call; i = inactive; ? = inconclusive; . = no result shown. The list is not random: actives were taken first. Their share in the collection is about 9.9%. Unless noted, calls follow the shape of the dose curve; as a rule, active = well fitted curve in the direction sought with a large enough effect; inconclusive = small, poorly fitted or top-dose-only effect, or another doubt; inactive = no such curve, though single readings can be large; an effect the other way counts as inactive or inconclusive.

SMILES | IL-1B inflam inh | KB-3-1 cytotox | MCF10A rerep | KB-V1 MDR tox | SW480 rerep
CC(C)NC(=O)Cn1c(SCC(=O)NC2CCCC2)nc2ccccc21 | 3 | i | -5% | i | -4%
O=c1c2ccccc2sn1-c1ccc(Cl)cc1 | -106* | i | . | i | .
Nc1c(C(=O)Nc2ccc(F)c(F)c2)sc2nc(-c3ccncc3)ccc12 | . | i | . | i | .
CC(C)C1C(C#N)=C(N)Oc2n[nH]c(-c3ccccc3)c21 (stereo not drawn) | -12 | i | 1% | i | -5%
O=C(NCC(=O)N1CCN(C(c2ccccc2)c2ccccc2)CC1)c1ccccc1Br | 5 | ? | . | i | .
Cc1cccc(NC(=O)C2(c3cccs3)CCOCC2)n1 | 10 | i | -3% | 16µM* | -54%
COc1ccc(-c2cc(C(=O)Nc3c(F)cc(F)cc3Br)no2)cc1 | 1 | i | 0% | ? | ?
Cc1ccc(S(=O)(=O)N2CC3(O)CN(C(=O)OC(C)C)N(C(=O)OC(C)C)CC3(OC(=O)NCc3ccco3)C2)cc1 (stereo not drawn) | -56* | i | . | i | .
O=[N+]([O-])c1ccc(NCc2ccc3c(c2)OCO3)cc1 | -14 | i | -1% | i | -4%
Cc1ccc2cc(CN(Cc3nnnn3Cc3ccco3)CC3CCCO3)c(=O)[nH]c2c1C (stereo not drawn) | 0 | i | -1% | i | 2%
CCCN1CCc2c(sc(NC(=O)c3ccc(S(=O)(=O)N(C)c4ccccc4)cc3)c2C(=O)NC)C1 | -60* | i | ? | ? | ?
COc1ccc(-c2nc(NC(=O)Cn3cnnn3)sc2C)cc1 | -10 | i | 2.1µM* | i | 3%
COc1ccc(OC)c2[nH]c(=O)c(CCNC(=O)COc3ccccc3)cc12 | -12 | i | -2% | 9.2µM* | -6%
CN1CCN(CC(=O)Nc2cccc(S(=O)(=O)N(C)c3ccccc3)c2)CC1 | -15 | i | -8% | i | -1%
CC1CCCC(C)N1S(=O)(=O)c1ccc(NC(=O)CNC2CCCC2)cc1 (stereo not drawn) | -8 | i | 2% | i | 14%
COc1ccc(-c2nc(NC(=O)c3[nH]c(C)c(C(C)=O)c3C)sc2C)cc1 | -82* | i | ? | ? | 27%
O=C(Nc1cccc2oc(=O)ccc12)c1ccc([N+](=O)[O-])cc1[N+](=O)[O-] | 11 | ? | -1% | ? | 16µM*
CCn1cc(C(=O)NC2CCCCCC2)c(=O)c2ccc(C)nc21 | 8 | i | -5% | i | -7%
c1ccc(-c2ccc(-c3csc4ncnc(Sc5nnnn5-c5ccccc5)c34)cc2)cc1 | . | i | . | i | .
CCOC(=O)N1CCN(CCC(=O)c2ccc(Cl)cc2)CC1 | -1 | 21µM* | ? | ? | ?
CCOC(=O)COc1ccc(CC)cc1C(=O)c1ccn2nc(-c3ccc(C)cc3)cc2n1 | . | i | . | i | .
C=CCNC(=O)COc1cc(C)cc(C)c1C | -6 | i | 0% | i | -1%
Cc1ccc(C(=O)NNC2=Nc3cccc4cccc2c34)cc1 | -3 | ? | 6% | 9.2µM* | -4%
CCc1nc2ccc(C(=O)Nc3cccc(NS(C)(=O)=O)c3)cn2c1N(C)C(=O)Cc1ccccc1 | -87* | i | . | i | .
Nc1ccc(Cc2ccc([N+](=O)[O-])cc2)cc1 | -50* | i | 11% | i | -2%
SMILES | IL-1B inflam inh | KB-3-1 cytotox | MCF10A rerep | KB-V1 MDR tox | SW480 rerep
Cc1ccc(CNC(=O)CCS(=O)(=O)c2ccc3c(c2)CC(C)N3C(=O)C2CC2)cc1 (stereo not drawn) | 20 | 21µM* | 10µM* | i | ?
C/C(=N\NC(=O)c1ccccc1F)c1ccc2c(c1)Nc1ccccc1S2 | ? | ? | 25% | i | ?
COc1cccc(NC(=O)N(Cc2cn(C)c3ccccc23)C2CCCCC2)c1 | . | i | . | i | .
CCc1nnc(NC(=O)CCC(=O)NC2CCCc3ccccc32)s1 (stereo not drawn) | 44 | i | -5% | i | -13%
COc1ccccc1N1CCN(CC(=O)c2c(C)[nH]c3ccccc23)CC1 | -8 | ? | ? | i | 0%
COc1ccc(CC(N)c2csc(NC(=O)Nc3ccc(F)cc3)n2)cc1 (stereo not drawn) | -65* | i | . | i | .
Cc1ccc(NC(=S)NCc2cccn2C)cc1 | -14 | i | 26% | ? | 21µM*
CC(=NNC(=S)N1CCN(c2ccccn2)CC1)c1nccs1 | 0 | ? | ? | ? | ?
CC1CCN(C2CCN(S(=O)(=O)c3ccc(C(F)(F)F)cc3)CC2)CC1 | -2 | i | -30% | i | -2%
Cc1cn(CCOc2ccc(Cl)cc2)c(=O)[nH]c1=O | 7 | i | 4% | i | -16%
COc1oc(C(=O)NC2CCCCC2)c(-c2ccc(Cl)cc2)c1S(=O)(=O)c1ccccc1 | -58* | ? | 27% | 4.6µM* | ?
CCc1ccc(/C=C2\SC(N3CCCC3)=NC2=O)cc1 | -60* | i | 1% | ? | 1%
CC(C)Cn1c(N)c(C(=O)COC(=O)c2ccc(Br)cc2)c(=O)n(C)c1=O | ? | 15µM* | 4% | i | 1%
O=C(/C=C/c1ccc([N+](=O)[O-])o1)Nc1cccc([S+](=O)([O-])Nc2ccccc2F)c1 | . | i | . | i | .
CCOC(=O)N1CCC(NC(=O)c2cc(S(=O)(=O)N3CCOCC3)ccc2F)CC1 | 9 | i | -3% | i | -4%
C=CCOc1ccc2ccccc2c1CNCCCN1CCOCC1 | -10 | i | 26% | 16µM* | 3%
Cc1cc2c(N=O)c(NO)ccc2[nH]1 | -2 | ? | ? | 4.1µM* | 4.1µM*
CCN(CC)CCOC(=O)c1cccnc1 | . | . | 11% | . | 2%
NC(=O)c1nc(Nc2ccccc2)sc1NC(=O)c1ccccc1Br | . | i | . | i | .
O=c1/c(=C\c2ccc(O)cc2)sc2nc(-c3ccccc3)c(-c3ccccc3)n12 | -57* | i | 10% | i | 3%
Clc1ccc(Cl)c(OCCCCN2CCNCC2)c1 | -74* | ? | 9% | ? | 4%

Compound activity (PubChem)
